The text below walks through data of PubChem BioAssay (EPA / NIEHS).

Usually AC50 stands for the midpoint of the concentration-response curve, whichever way the signal moves.

The source made the active and inactive calls. The calls were made as follows: active = hit-call score of the fitted dose curve at least 0.9, where 1 is the maximum; inactive = score below 0.9.

Test [1] can be described thus: ATG_CRE_CIS: Attagene CIS-FACTORIAL HepG2 Assay for human cAMP Responsive Element (CRE) binding protein 3 (AID 2282926). The conditions noted are these: HepG2 CRE cis-reporter, Attagene multiplexed mRNA; actives raise or lower the signal. A digest of the protocol:
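Capillary electrophoresis of 6-FAM-labelled, HpaI-digested PCR products quantified reporter transcripts. These came from HepG2 transiently transfected with cis-element reporters and exposed to test chemicals for 24 hours, with DMSO defining baseline activity.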

For test [2], the target named is CCAAT/enhancer-binding protein beta (Homo sapiens) (UniProt P17676). The test can be described thus: ATG_C_EBP_CIS: Attagene CIS-FACTORIAL HepG2 Assay for human CCAAT/Enhancer Binding Protein (C/EBP) beta (AID 2282927). To be noted: HepG2 Attagene cis-factorial transcription factor reporter; actives raise or lower the signal. The essentials:
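Following a 24 h incubation with test chemical, transfected HepG2 cells yielded RNA whose reporter transcripts were quantified by RT-PCR and fluorescent capillary electrophoresis, with DMSO serving as baseline for bidirectional fitting.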

Test [3] can be described thus: ATG_CMV_CIS: Attagene CIS-FACTORIAL HepG2 Assay for human CMV (Internal Marker) (AID 2282928).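 Also: endpoint acts as a background internal control marker rather than a target.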 The conditions noted are these: HepG2 CMV promoter reporter, transcription factor profiling; actives raise or lower the signal. A digest of the protocol: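 Fluorescence intensity of RT-PCR-derived reporter fragments, resolved by capillary electrophoresis, gives the signal. HepG2 liver cells bearing transfected cis-element reporters were treated 24 h; activity in either direction was fit relative to DMSO-treated controls.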

Test [4] is described as follows: ATG_DR4_LXR_CIS: Attagene CIS-FACTORIAL HepG2 Assay for human Liver X Receptor (LXR), DR4 submotif (AID 2282929). To be noted: HepG2 Attagene DR4 cis-reporter, mRNA transcription; actives raise or lower the signal. A digest of the protocol:
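Cells were transfected with multiple reporter transcription units, exposed to chemicals for 24 hours, then lysed for RNA. Reporter mRNA induction was measured by RT-PCR with capillary electrophoresis detection and fitted in both directions relative to DMSO.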

Test [5] in a line: ATG_AP_1_CIS: Attagene CIS-FACTORIAL HepG2 Assay for human Activator Protein 1 (AP-1) (AID 2282931). To be noted: HepG2 Attagene cis-factorial AP-1 reporter mRNA; actives raise or lower the signal. A digest of the protocol: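 Endogenous transcription-factor activity in human HepG2 liver cells is read through a cis-promoter reporter transcript, sampled 24 h after dosing. Detection uses RT-PCR with capillary electrophoresis; values come from bidirectional fitting relative to DMSO.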

The nature of test [6]: ATG_AP_2_CIS: Attagene CIS-FACTORIAL HepG2 Assay for human Activator Protein 2 (AP-2) (AID 2282932). The conditions noted are these: HepG2 AP-2 cis-reporter, Attagene transcription factor profiling; actives raise or lower the signal. A digest of the protocol: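 Cells (HepG2) transfected with promoter-driven reporter constructs, treated 24 h. Total RNA reverse-transcribed, reporter cDNA PCR-amplified, FAM-labelled by primer extension, digested, resolved by capillary electrophoresis. Activity fitted both directions versus DMSO.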

Test [7] can be described thus: ATG_BRE_CIS: Attagene CIS-FACTORIAL HepG2 Assay for human Bone Morphogenetic Protein (BMP) Response Element (BRE) (AID 2282933). The conditions noted are these: HepG2 BMP response element reporter, Attagene transcription factor profiling; actives raise or lower the signal. The essentials: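 HepG2 cells transiently transfected with CIS reporter units (endogenous TF activity, BMP response element), dosed 24 h. Reporter mRNA quantified by RT-PCR, fluorescent labelling and capillary electrophoresis; bidirectional fit vs DMSO baseline.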

For test [8], the target named is Transcription factor E2F1 (Homo sapiens) (UniProt Q01094). Put plainly: ATG_E2F_CIS: Attagene CIS-FACTORIAL HepG2 Assay for human E2F Transcription Factor 1 (AID 2282935). The conditions noted are these: HepG2 Attagene cis-reporter, E2F reporter RNA transcripts; actives raise or lower the signal. The essentials: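 First, HepG2 cells were transfected with reporter transcription units. Next, they were dosed for 24 h. Then RNA was isolated, converted to cDNA, PCR-amplified, FAM-labeled, HpaI-digested and analyzed by capillary electrophoresis.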

Test [9] can be described thus: ATG_E_Box_CIS: Attagene CIS-FACTORIAL HepG2 Assay for human Enhancer Box (E-box) (AID 2282936). To be noted: HepG2 E-box cis-reporter transcription, actives raise or lower the signal. The essentials:
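Endogenous transcription factor activity was sensed in human HepG2 liver cells through transfected cis-promoter reporter units. After 24 h of dosing, total RNA was reverse-transcribed and reporter cDNA resolved by capillary electrophoresis.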

Test [10] is described as follows: ATG_M_61_CIS: Attagene CIS-FACTORIAL HepG2 Assay for M61 Transcription Factor (Internal Marker) (AID 2282937). To be noted: HepG2 Attagene CIS-FACTORIAL M61 internal marker reporter; actives raise or lower the signal. The essentials:
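Cells were transfected with reporter units under cis-regulatory promoters, treated with chemicals for 24 h, then lysed for RNA. Reporter transcripts were quantified by RT-PCR and capillary electrophoresis, and activity was fitted bidirectionally against DMSO.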

The nature of test [11]: ATG_EGR_CIS: Attagene CIS-FACTORIAL HepG2 Assay for human Early Growth Response 1 (EGR1) (AID 2282938). The conditions noted are these: HepG2 Attagene CIS-FACTORIAL EGR reporter mRNA; actives raise or lower the signal. A digest of the protocol:
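Endogenous TF activity in HepG2 liver cells was gauged through cis-promoter reporter constructs transiently transfected. After 24 h dosing, reporter mRNA was quantified by RT-PCR and capillary electrophoresis, and curves fitted in both directions versus DMSO.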

Test [12] is described as follows: ATG_Ets_CIS: Attagene CIS-FACTORIAL HepG2 Assay for human Erythroblast Transformation Specific (ETS) (AID 2282941). The conditions noted are these: HepG2 ETS cis-reporter transcription, actives raise or lower the signal. A digest of the protocol:
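Multiplexed reporter transcript profiling: HepG2, 24 h treatment, total RNA to cDNA, PCR, 6-FAM labelling, HpaI cut, capillary electrophoresis. Gain- or loss-of-signal fitted against DMSO.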

A short description of test [13]: ATG_FoxO_CIS: Attagene CIS-FACTORIAL HepG2 Assay for human Forkhead box O (FoxO) (AID 2282943). To be noted: HepG2 Attagene cis-reporter, FoxO element, mRNA; actives raise or lower the signal. The essentials:
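Values reflect reporter mRNA induction or loss in HepG2 cells 24 h post-dosing, fitted bidirectionally with DMSO as negative control and baseline. Detection used RT-PCR and fluorescence capillary electrophoresis.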

Test [14] in a line: ATG_GATA_CIS: Attagene CIS-FACTORIAL HepG2 Assay for human GATA Binding Protein (AID 2282944). To be noted: HepG2 GATA cis-element reporter, Attagene multiplex mRNA; actives raise or lower the signal. The essentials: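 HepG2 cells transiently transfected with multiplexed cis-element reporter units measure endogenous GATA activity; after 24 h compound exposure, reporter mRNA quantified by RT-PCR and capillary electrophoresis. Changes fitted in both directions vs DMSO.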

Test [15] can be described thus: ATG_GLI_CIS: Attagene CIS-FACTORIAL HepG2 Assay for human Zinc Finger Protein GLI1 (AID 2282945). The conditions noted are these: HepG2, Attagene cis-factorial reporter mRNA, GLI element; actives raise or lower the signal. A digest of the protocol:
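HepG2 cells transiently transfected with cis-promoter multiplexed reporter units report endogenous transcription factor activity. After 24 h chemical exposure, reporter mRNA was quantified by RT-PCR, 6-FAM labelling, HpaI digestion and capillary electrophoresis, with bidirectional fitting against DMSO.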

Test [16] is described as follows: ATG_ISRE_CIS: Attagene CIS-FACTORIAL HepG2 Assay for human Interferon Regulatory Factor 1 (IRF1) binding to an Interferon-Stimulated Response Element (ISRE) (AID 2282948). The conditions noted are these: HepG2 ISRE cis-reporter (Attagene), mRNA transcription readout; actives raise or lower the signal. A digest of the protocol:
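Signal reflects induction or loss of ISRE-linked reporter mRNA in transiently transfected HepG2 cells after a 24 h treatment, detected by fluorescent RT-PCR fragments on capillary electrophoresis and normalised to DMSO.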

The nature of test [17]: ATG_M_32_CIS: Attagene CIS-FACTORIAL HepG2 Assay for M32 Transcription Factor (Internal Marker) (AID 2282949).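 Also: background control marker of the multiplexed CIS panel rather than a real target.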 The conditions noted are these: HepG2 Attagene cis-factorial M32 reporter, mRNA; actives raise or lower the signal. A digest of the protocol:
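HepG2 human liver cells transiently transfected with cis-promoter-driven multiple reporter transcription units, dosed 24 h. Reporter mRNA quantified by RT-PCR, FAM-labelled primer extension, HpaI digest and capillary electrophoresis; bidirectional fit versus DMSO baseline.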

Test [18] can be described thus: ATG_M_06_CIS: Attagene CIS-FACTORIAL HepG2 Assay for M06 Transcription Factor (Internal Marker) (AID 2282950). The conditions noted are these: HepG2 Attagene CIS-FACTORIAL M06 internal marker reporter; actives raise or lower the signal. A digest of the protocol: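 Internal background marker within multiplexed cis-reporter HepG2 system. Cells transiently transfected, dosed 24 h; reporter mRNA measured by RT-PCR, HpaI digestion and capillary electrophoresis. Bidirectional fit relative to DMSO.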

The target of test [19] is Paired box protein Pax-6 (Homo sapiens) (UniProt P26367). Put plainly: ATG_Pax6_CIS: Attagene CIS-FACTORIAL HepG2 Assay for human Paired Box 6 (PAX6) (AID 2282956). To be noted: HepG2 CIS-FACTORIAL PAX6 reporter transcription, RNA readout; actives raise or lower the signal. A digest of the protocol: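 Values derive from bidirectional curve fitting of reporter mRNA signal relative to DMSO. HepG2 cells bearing transfected cis-regulated MRTUs were exposed for 24 h; transcripts were read by RT-PCR and capillary electrophoresis.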

Test [20] can be described thus: ATG_PXRE_CIS: Attagene CIS-FACTORIAL HepG2 Assay for human Pregnane X Receptor Element (PXRE) (AID 2282957). The conditions noted are these: HepG2 Attagene CIS-FACTORIAL PXRE reporter, mRNA; actives raise or lower the signal. The essentials: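 Fluorescent capillary electrophoresis of amplified reporter cDNA gave the signal, collected 24 h after dosing HepG2 cells that held transfected cis-element reporter constructs.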

Chain of CCAAT/enhancer-binding protein beta (Homo sapiens) (P17676 whole entry, looked up): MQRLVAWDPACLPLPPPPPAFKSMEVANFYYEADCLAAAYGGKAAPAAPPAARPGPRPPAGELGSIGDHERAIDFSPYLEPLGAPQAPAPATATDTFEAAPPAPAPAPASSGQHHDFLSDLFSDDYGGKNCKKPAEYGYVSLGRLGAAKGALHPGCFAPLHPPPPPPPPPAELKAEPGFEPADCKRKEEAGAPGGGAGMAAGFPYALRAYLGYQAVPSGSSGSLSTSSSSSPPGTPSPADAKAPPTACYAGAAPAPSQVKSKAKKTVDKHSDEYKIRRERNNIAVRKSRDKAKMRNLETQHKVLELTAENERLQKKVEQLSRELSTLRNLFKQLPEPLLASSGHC
Chain of Paired box protein Pax-6 (Homo sapiens) (P26367 whole entry, looked up): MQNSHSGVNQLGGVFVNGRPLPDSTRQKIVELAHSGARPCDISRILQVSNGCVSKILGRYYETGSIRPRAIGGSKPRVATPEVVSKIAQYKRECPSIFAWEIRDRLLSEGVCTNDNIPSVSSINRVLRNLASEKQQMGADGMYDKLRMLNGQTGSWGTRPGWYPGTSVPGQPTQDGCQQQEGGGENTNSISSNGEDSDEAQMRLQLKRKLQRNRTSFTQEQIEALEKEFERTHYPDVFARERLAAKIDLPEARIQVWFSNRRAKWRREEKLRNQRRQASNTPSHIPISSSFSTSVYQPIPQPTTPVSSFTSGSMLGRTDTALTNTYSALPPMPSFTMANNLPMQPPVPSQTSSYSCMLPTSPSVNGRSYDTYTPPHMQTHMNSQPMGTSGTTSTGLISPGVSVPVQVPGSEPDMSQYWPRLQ
Chain of Transcription factor E2F1 (Homo sapiens) (Q01094 whole entry, looked up): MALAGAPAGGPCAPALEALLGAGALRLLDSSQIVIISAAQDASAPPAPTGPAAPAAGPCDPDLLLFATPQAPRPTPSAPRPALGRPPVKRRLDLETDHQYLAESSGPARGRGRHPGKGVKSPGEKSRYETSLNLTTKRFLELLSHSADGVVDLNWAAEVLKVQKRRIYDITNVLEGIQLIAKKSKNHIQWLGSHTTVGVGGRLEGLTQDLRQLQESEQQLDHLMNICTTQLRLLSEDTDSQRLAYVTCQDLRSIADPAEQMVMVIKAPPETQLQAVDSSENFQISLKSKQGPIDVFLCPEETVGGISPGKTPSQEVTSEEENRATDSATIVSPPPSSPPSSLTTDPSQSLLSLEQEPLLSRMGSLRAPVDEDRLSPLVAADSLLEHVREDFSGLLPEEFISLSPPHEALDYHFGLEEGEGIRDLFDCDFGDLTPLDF

Regarding `C=CC(C)(CCC=C(C)C)OC(=O)c1ccccc1` (stereo not given), the result in test [1], in test [2], in test [6], in test [7], in test [8] and in test [9] was inactive. Moreover, the outcome in [10], in test [11], in [12], in test [13], in [14] and in test [15] was inactive. The compound was called inactive in test [16], in test [17], in test [18] and in test [19]. Further, the AC50 was 100 µM (active) in test [3], 34.2 µM (active) in test [4], 127 µM (active) in test [5] and 6.33 µM (active) in test [20].

Turning to `O=C(c1ccccc1)c1ccccc1O`, the result in test [1], in [2], in test [3], in test [5], in [6] and in test [7] was inactive. In addition, the outcome in test [8], in [9], in test [10], in test [11], in test [12] and in test [13] was inactive. Besides, the compound was classed as inactive in test [14], in test [15], in test [17], in test [18] and in test [19]. The half-maximal activity concentration (AC50) is 162 µM (active) in test [4], 161 µM (active) in test [16] and 26.7 µM (active) in test [20].

Regarding `Clc1ccc(Sc2cc(Cl)c(Cl)cc2Cl)cc1`, the outcome in [1], in test [2], in [3], in test [4], in test [5] and in test [6] was inactive. In addition, the result in [7], in test [8], in [9], in test [10], in [11] and in test [12] was inactive. Further, the call in test [13], in test [14], in test [15], in [16], in test [17] and in test [18] was inactive. Also, the compound was called inactive in test [19]. Also, the AC50 in test [20] was 5.97 µM (active).

In the case of `CCC(=O)OCc1ccc(OC)cc1`, the call in test [1], in test [2], in test [3], in test [4], in test [5] and in test [6] was inactive. The call in [7], in test [8], in test [9], in test [10], in [11] and in test [12] was inactive. Moreover, the result in [13], in [14], in test [15], in [16], in test [17] and in test [18] was inactive. In [19], the result was inactive. Further, the AC50 in test [20] was 29.7 µM (active).
